# Measurements taken from a collection of fitness landscapes (doi:10.1016/j.celrep.2020.107928).
# The full ranking holds about 81,000 sequences; the median of “one-hybrid fitness for binding parS DNA” is about -0.17, and the highest 2% start at about 0.51. Only a selection was taken, and the highest values are over-represented in it overall.
# B1: Caulobacter ParB omega fusion; a variant is named by its letters at X, in order, B8GW30 (parent)
# chain: MESVVVGEPGMSEGRRGLGRGLSALLGEVDAAPAQAPGEQLGGSREAPIEILQRNPDQPRRTFREEDLEDLSNSIREKGVLQPILVRPSPDTAGEYQIVAGERAWRAAQRAGLKTVPIMVRELDDLAVLEIGIIENVQRADLNVLEEALSYKVLMEKFERTQENIAQTIGKSXSHVANXMRLLXLPDEVQSYLVSGELTAXHARAIAAAADPVALAKQIIEGGLSVRETEALARKAPNLSAGKSKGGRPPRVKDTDTQALESDLSSVLGLDVSIDHRGSTGTLTITYATLEQLDDLCNRLTRGI
# Variants of: B1
# Assay: one-hybrid fitness for binding parS DNA (scaled: cognate 1, non-cognate 0); higher = stronger binding
# Conditions: with parS DNA site
# Summary of the method: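 Selection: bacterial one-hybrid in E. coli USO, HIS3 reporter with the site 19 bp from the promoter, 48 hours at 37°C on M9-minus-histidine plus 0.1 mM IPTG and 5 mM 3-AT. Libraries were Caulobacter ParB with four randomised specificity codons, sequenced on Illumina before and after selection. Fitness is the rescaled log change in variant-to-wild-type read ratio, anchored to the cognate and non-cognate sites.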
row,Variant,one-hybrid fitness for binding parS DNA
1,KHMR,≤ 0.2
2,VHNS,≤ 0.2
3,QCGM,≤ 0.2
4,MVQC,≤ 0.2
5,PQQE,≤ 0.2
6,MRLA,≤ 0.2
7,PVER,≤ 0.2
8,RYHT,0.889
9,RYHP,≤ 0.2
10,RYDR,≤ 0.2
11,RYDT,0.79
12,RYDF,≤ 0.2
13,RYQT,0.853
14,RYHH,0.213
15,RYQQ,≤ 0.2
16,RYQY,0.422
17,VVQF,≤ 0.2
18,QNYM,≤ 0.2
19,DLKH,≤ 0.2
20,LLYM,≤ 0.2
21,LLNS,≤ 0.2
22,QAGT,≤ 0.2
23,RTID,0.203
24,RTIT,0.813
25,RTPD,≤ 0.2
26,RTPY,0.221

row,Variant,one-hybrid fitness for binding parS DNA
1,RTPT,0.558
2,RTIN,0.355
3,PDAC,≤ 0.2
4,RPWY,≤ 0.2
5,RSWY,0.422
6,RCWY,0.513
7,RTWY,0.521
8,RAWY,0.512
9,IEES,≤ 0.2
10,IWRM,≤ 0.2
11,RRIW,≤ 0.2
12,VLVG,≤ 0.2
13,RWLK,≤ 0.2
14,RWPC,0.337
15,RWLC,0.658
16,RWHY,0.275
17,RWGN,≤ 0.2
18,RWIN,≤ 0.2
19,RWGC,0.61
20,RWHC,0.733
21,RWHQ,≤ 0.2
22,RWLM,≤ 0.2
23,RWGK,≤ 0.2
24,RWIC,0.521
25,CKVC,≤ 0.2
26,IMHG,≤ 0.2

row,Variant,one-hybrid fitness for binding parS DNA
1,QMQR,≤ 0.2
2,ATLN,≤ 0.2
3,RPRL,≤ 0.2
4,ASCK,≤ 0.2
5,TRPS,≤ 0.2
6,GPIF,≤ 0.2
7,WAKY,≤ 0.2
8,RWSY,0.338
9,RWQC,0.73
10,RWSK,≤ 0.2
11,RWQR,≤ 0.2
12,RWCK,≤ 0.2
13,RWRC,0.895
14,RWRD,≤ 0.2
15,RWCD,≤ 0.2
16,RWCC,0.636
17,RWSC,0.788
18,RWQQ,≤ 0.2
19,RWRH,0.223
20,ADHG,≤ 0.2
21,DYYC,≤ 0.2
22,LWRS,≤ 0.2
23,VTPY,≤ 0.2
24,PYRW,≤ 0.2
25,MYTG,≤ 0.2
26,RWYC,0.662

row,Variant,one-hybrid fitness for binding parS DNA
1,RWYD,≤ 0.2
2,NWWC,≤ 0.2
3,RWWM,≤ 0.2
4,RWYP,≤ 0.2
5,RWWC,0.521
6,GTFW,≤ 0.2
7,SPEV,≤ 0.2
8,GWNS,≤ 0.2
9,RHNC,0.871
10,RHSC,0.924
11,RHDC,0.878
12,RHDY,0.397
13,RHSH,≤ 0.2
14,RHSD,≤ 0.2
15,RHRR,≤ 0.2
16,RHDM,0.254
17,RHNN,0.386
18,RHRQ,≤ 0.2
19,RHNP,≤ 0.2
20,RHRC,0.879
21,GRGR,≤ 0.2
22,PQPN,≤ 0.2
23,DESG,≤ 0.2
24,ATAA,≤ 0.2
25,TIDL,≤ 0.2
26,FQIS,≤ 0.2

row,Variant,one-hybrid fitness for binding parS DNA
1,YIVC,≤ 0.2
2,CDYG,≤ 0.2
3,TKDN,≤ 0.2
4,ASNP,≤ 0.2
5,RHYF,0.211
6,RHCC,0.869
7,RHCF,≤ 0.2
8,RHLC,0.928
9,RHYC,0.92
10,RHLY,0.428
11,RHYR,≤ 0.2
12,RHCY,0.371
13,RHHY,0.4
14,RHHC,0.934
15,RHHM,0.266
16,RHLK,≤ 0.2
17,WTHL,≤ 0.2
18,QEVD,≤ 0.2
19,DTTH,≤ 0.2
20,VQAA,≤ 0.2
21,DVLS,≤ 0.2
22,THPF,≤ 0.2
23,RYAQ,≤ 0.2
24,RYFG,0.932
25,RYFM,0.264
26,RYAG,0.982

row,Variant,one-hybrid fitness for binding parS DNA
1,RYAY,0.425
2,RYFY,0.43
3,VACC,≤ 0.2
4,TPLH,≤ 0.2
5,GCSG,≤ 0.2
6,IIPI,≤ 0.2
7,PYAK,≤ 0.2
8,IRPT,≤ 0.2
9,RQEC,0.829
10,RQEG,0.89
11,RQET,0.719
12,RQEP,≤ 0.2
13,RQEK,≤ 0.2
14,RQED,≤ 0.2
15,RQEM,0.255
16,RQEQ,0.223
17,RQEH,0.281
18,RQER,≤ 0.2
19,RQES,0.962
20,RQEN,0.379
21,KSGF,≤ 0.2
22,HSSQ,≤ 0.2
23,MISR,≤ 0.2
